Shown are actives, neighbours in structure and some others; about 4.3% of the full set was active somewhere.
D3 ag: D3 dopamine receptor (human) agonism; AID 652048; 0.58% of 410,000 active; P35462; D3R DiscoveRx beta-arrestin cells, luminescence, 90 min; max activation, %; in the data active means max activation above about 30%
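Agonist mode: compounds and dopamine controls were applied to plated cells for 90 min at 37 degrees C after an overnight attachment at 1500 cells/well. Luminescent read-out followed 30 - 60 minutes at room temperature with DiscoveRx detection reagent.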
GLP-1R agonist: agonists of human GLP-1 receptor; P43220; HEK293 GLP-1R CRE-luciferase, luminescence, 4-6 h; cells express a hypersensitive GLP-1R form; Potency, µM (highest dose often 45.6 µM), most hits filed as activators; 0.007% of 380,000 active
Target sequence (P43220 whole entry, looked up): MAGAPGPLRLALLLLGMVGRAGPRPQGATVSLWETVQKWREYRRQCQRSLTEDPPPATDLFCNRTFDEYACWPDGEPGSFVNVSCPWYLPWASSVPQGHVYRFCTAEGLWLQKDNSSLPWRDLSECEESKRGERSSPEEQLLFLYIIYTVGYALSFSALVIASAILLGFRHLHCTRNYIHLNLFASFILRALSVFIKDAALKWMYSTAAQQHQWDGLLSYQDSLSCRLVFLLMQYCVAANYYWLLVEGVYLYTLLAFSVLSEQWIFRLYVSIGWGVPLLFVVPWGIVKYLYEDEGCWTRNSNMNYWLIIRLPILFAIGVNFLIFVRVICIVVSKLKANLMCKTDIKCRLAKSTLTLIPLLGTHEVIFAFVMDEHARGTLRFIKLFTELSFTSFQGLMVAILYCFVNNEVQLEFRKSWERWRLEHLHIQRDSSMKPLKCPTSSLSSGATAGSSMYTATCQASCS
GLP-1R inv ag: GLP-1 receptor (human) inverse agonism; HEK293 GLP-1R CRE-luciferase, luminescence, 24 h; GLP-1R form is constitutively active; Potency, µM (series often up to 38.3 µM), actives largely listed as inhibitors; 1.6% of 410,000 active; AID 624417; further: nearly all actives have a fitted effect of over 55% in size
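Assay principle: reduced luminescence from a cAMP-responsive reporter in HEK293 cells co-expressing a constitutively active GLP-1R. Conditions: 24 hr compound incubation, 37 deg C, 5% CO2.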
D3 antag: blocks the human D3 dopamine receptor; D3R cells, DiscoveRx beta-arrestin luminescence, antagonist mode; active compounds read low; max response, negative = inhibition, %; P35462; 2.5% of 360,000 active; in the data active means max response below about -50%; inconclusive means no clear call, values can overlap the other calls
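Cells expressing the human receptor were seeded at 1500 cells/well, incubated overnight at 37 degrees C in 5% CO2, then exposed to library compounds with dopamine controls for 90 minutes at 37 degrees C before luminescent detection.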
Numbers stand for hits; 0 = inactive; ? = inconclusive; - = no result shown; ! = not confirmed by another sample. Unless noted, the call rests on the fitted dose curve; in most records, active means well fitted curve in the direction sought with a large enough effect; inconclusive means small, poorly fitted or top-dose-only effect, or another doubt; inactive means no such curve, though single readings can be large; an effect the other way counts as inactive or inconclusive.

SMILES | D3 ag | GLP-1R agonist | GLP-1R inv ag | D3 antag
Cc1c(C)n(Cc2ccc(F)cc2)c2ccc(C(=O)N3CCN(c4ccc(Cl)cc4)CC3)cc12 | 0 | - | ? | -
COc1cc(CNCCN2CCOCC2)ccc1OCc1ccc(Cl)cc1Cl | 0 | 0 | 3.2µM | -64
CCC1Nc2ncnc(N3CCCCC3)c2N(Cc2ccc(OC)cc2)C1=O (centres undefined) | 0 | 0 | ? | -63.7!
COc1nc(NC(C)C)nc(N(C#N)CN2C(=O)c3ccccc3S2(=O)=O)n1 | 0 | 0 | 0 | -58
Cc1nc(N2N=C3/C(=C/c4ccc(F)cc4)CCCC3C2c2ccc(F)cc2)sc1C(=O)N(C)C (centres undefined) | 0 | 0 | 10µM | 0
O=C(NCCc1ccccc1)C1CCCN(c2ncnc3c2nc2n3CCCCC2)C1 (centres undefined) | 0 | 0 | ? | 0
O=C(NN=C1CCCC1)c1[nH]c2ccc(Br)cc2c1-c1ccccc1 | 0 | 0 | 5.01µM | ?
CCOc1ccc(CC(=O)NC2CC(=O)N(c3ccc4c(c3)OCCO4)C2)cc1 (centres undefined) | 0 | - | 0 | -
CC1CCCCN1C(=O)C1CCN(c2nc(-c3ccccc3)nc3c2CCC3)CC1 (centres undefined) | 0 | 0 | 8.91µM | 0
CN(Cc1cnn(-c2ccccc2)c1)C(=O)c1cccc(S(=O)(=O)N(C)c2ccccc2)c1 | 0 | 0 | 10µM | 0
Cc1ccccc1CNC(=O)c1sc2ncnc(N(C)C3CCCCC3)c2c1C | 0 | - | 0 | -
Cn1nnnc1SCCNCc1ccccc1OCc1ccccc1Cl | 0 | 0 | ? | 0
CN(C)C1(CNC(=O)COc2ccc(C(C)(C)C)cc2)CCCCC1 | 0 | 0 | ? | -
Cc1ccc(C(C)C)cc1OCCOCCN1CCCC1 | 0 | 0 | 7.94µM | -66.1
O=C(c1cnc(N2CCCCC2)c2ccccc12)N1CCN(c2ccccc2F)CC1 | 0 | - | ? | -
Cc1cc(C)cc(NC(=O)Cc2c(C(=O)O)c(C)cn2C)c1 | 0 | - | 0 | -
Cc1ccc2oc(=O)c3cnn(CC(=O)N(C)c4ccc(F)cc4)c3c2c1 | 0 | 0 | 0 | -
CCOC(=O)N1CCC2(CC1)OC(=O)C(C)=C2C(=O)NCc1cccc(OC)c1 | 0 | - | 0 | -
COc1cc(/C=C2\SC(c3ccc(C)cc3)=NC2=O)cc(OC)c1O | 0 | 0 | 0 | -53.5
O=C1CCN(CCc2ccccc2)CCN1[C@H](CSc1ccc(Br)cc1)Cc1ccccc1 | 0 | 0 | ? | -56.9
CN(C)CCNC(=O)c1ccc2c(=O)n(Cc3ccc(Cl)cc3)c(=S)[nH]c2c1 | 0 | 0 | 3.16µM | -57.7
CCCCCCCCCCCC[N+](C)(C)Cc1ccccc1 | 0 | 0 | - | -
O=C(CCCN1CCC(C(=O)c2ccc(F)cc2)CC1)c1ccc(F)cc1 | 0 | 0 | 0 | -101
Cc1ccc(S(=O)(=O)N2CCN(CC(=O)Nc3ccc(N4CCOCC4)cc3)CC2)cc1C | 0 | 0 | 0 | -93
COc1cccc(CN(C)C(=O)CCN(c2ccccc2)S(=O)(=O)c2ccc(C)cc2)c1OC | 0 | 0 | 8.91µM | 0
SMILES | D3 ag | GLP-1R agonist | GLP-1R inv ag | D3 antag
COCCn1c(C)cc(C(=O)CSc2nnnn2C2CCCC2)c1C | 0 | 0 | 2.2µM | 0
CCOC(=O)C1=C(CN2CCN(c3ccccc3)CC2)NC(=O)NC1c1ccc(C)cc1 (centres undefined) | 0 | 0 | 0 | -
CN(CCC(=O)Nc1ccc(Cl)cc1)Cc1ccccc1 | 0 | 0 | ? | -97
CCOc1ccccc1N=NC1C(=O)N(C(N)=S)N=C1C (centres undefined) | 0 | 0 | 0.891µM | 0
COc1cc(/C=N/NC(=O)COc2ccc(Cl)cc2)ccc1OS(=O)(=O)c1ccc(C)cc1 | 0 | 0 | 0 | -50.2
Cc1cc(C)nc(N/N=C/c2sccc2C)n1 | 0 | 0 | 0 | 0
CCOC(=O)c1ccc(-n2c(-c3ccc(C)cc3)c(C)n3c4c(=O)n(C)c(=O)n(C)c4nc23)cc1 | 0 | 0 | 0 | -
CCOc1ccccc1N1CCN(Cc2cnc(-c3ccccc3)[nH]2)CC1 | 0 | 0 | ? | -94
CSc1cccc(NC(=S)N(CCCN2CCC(C)CC2)Cc2cccs2)c1 | 0 | 0 | ? | -76
CC(C)C[C@@H](CNCC(=O)[C@H](C)NC(=O)c1[nH]cnc1C(=O)N[C@@H](C)CN)NC(=O)c1nc[nH]c1C(=O)N[C@@H](CC(=O)O)C(=O)O | 32 | 0 | 0 | 0
CCc1cccc(NC(=O)CSc2nnc(-c3cc4occc4n3C)n2-c2ccccc2C)c1 | 0 | - | ? | -
CCc1ccc(C2=NN(C(=O)OC)C(O)(C(F)(F)F)C2)cc1 (centres undefined) | 0 | 0 | 7.94µM | 0
COC(=O)CNC(c1ccccc1)c1cc(Cl)ccc1NC(=O)c1cccc(Cl)c1 (centres undefined) | 0 | 0 | 10µM | 0
O=[N+]([O-])c1cc(C(F)(F)F)ccc1NCCNC(=S)Nc1ccc(Cl)cc1 | 0 | 0 | 11.2µM | 0
N#Cc1c(-n2ncnc2-c2ccc(Br)cc2)sc2c1CCCCC2 | 0 | - | 0 | -
CCOC(=O)C1(C)CCN1C(=O)c1cccc(OC)c1 (centres undefined) | 0 | 0 | 0 | 0
COc1ccc(OCc2n(CC(=O)OC3CC(C)CCC3C(C)C)c3ccccc3[n+]2C)cc1 (centres undefined) | 0 | 0 | ? | ?
S=c1[nH]nc(-c2ccco2)n1/N=C/c1ccc(Cl)cc1Cl | 0 | 0 | 0 | -54
COc1ccc(/C=N/Nc2ccc([N+](=O)[O-])cc2)cc1O | 0 | 0 | ? | -53
COCCn1c(C)cc(O)c(C(c2ccc(OC)cc2)N2CCN(c3ccccc3)CC2)c1=O (centres undefined) | 0 | - | 0 | -
COc1nnc(-c2ccc(N3CCOCC3)c(NC(=O)c3ccccc3)c2)c2ccccc12 | 0 | 0 | 0 | 0
CCOC(=O)c1sc(C)c2c1NC1(CCCCC1)NC2=O | 47 | 0 | 0 | 0
CCSc1nnc(-c2cnn(-c3ccccc3)c2-n2cccc2)n1C | 0 | 0 | 0 | 0
COc1ccc(CN2C(=O)C(CC(=O)NCCCCc3ccccc3)CC(C(=O)N(C)C)=C2C)cc1 (centres undefined) | 0 | 0 | 0 | 0
O=C(C[C@@H]1C/C=C\C[C@H](Cc2ccc(F)cc2)C(=O)OC[C@H]2CCCN2C1=O)N[C@H](CO)Cc1ccccc1 | 0 | 0 | 0 | 0
SMILES | D3 ag | GLP-1R agonist | GLP-1R inv ag | D3 antag
COc1ccc(-c2cc(=O)oc3cc(OCc4nn[nH]n4)ccc23)cc1 | 0 | 0 | 0 | -53
CCC[C@@H](CN1CCC[C@H]1CN1C(N)=NC[C@@H]1Cc1ccccc1)N1C[C@@H]([C@H](C)CC)N(CCCC2CCCC2)C1=N | 0 | 0 | ? | -97.1
N#Cc1ccccc1OCC(=O)Nc1cccc(S(=O)(=O)N2CCCC2)c1 | 0 | 0 | 0 | 0
CCOc1ccc(N(CC(=O)Nc2ccc(C)c(C)c2)S(=O)(=O)c2c(C)noc2C)cc1 | 0 | 0 | 10µM | -66
Cc1ccc(NC(=O)C2=C(O)c3sccc3N(C)S2(=O)=O)cc1 | 0 | 0 | 0 | ?
Cc1oc(-c2ccccc2Cl)nc1CSc1nc2c(c(=O)[nH]1)CCC2 | 56.5 | 0 | 0 | 0
COc1ccc(NC(=O)c2cc(-c3ccccc3F)no2)cc1 | 0 | - | 0 | -
COc1cccc(C(=O)C2CCCN(Cc3cccc(-n4nc(C)cc4C)c3)C2)c1 (centres undefined) | 0 | 0 | ? | 0
COc1ccc(NC(=O)CCCNC(=O)Cn2cnc3sc(C)c(C)c3c2=O)cc1Cl | 0 | 0 | 0 | 0
O=C(NCC(c1cccs1)S(=O)(=O)c1ccccc1)c1ccc(C(F)(F)F)cc1 (centres undefined) | 0 | - | 0 | -
NC(=O)c1cccc(-c2ccnc3c2CC(C(=O)NCc2ccco2)O3)c1 (centres undefined) | 0 | 0 | ? | ?
COc1cccc(CNC(=O)c2cnc(N3CCCCC3)c3ccccc23)c1 | 0 | - | 0 | -
COc1ccc(-c2oc3cc(O)c(OC)c(O)c3c(=O)c2OC)cc1O | 0 | ? | ? | ?

Assay outcomes from PubChem.
